Test results published in ChEMBL document CHEMBL3988442, “University of Dundee, Small-Polar-MMV Screening Library” (2021).
For some of these results: Measured potencies and affinities stand elsewhere.

How the values were obtained:
Parameters in all cases: scale not given: direction of the effect not stated beside the values
[1] = molecular target: Protein translocase subunit SecA (Escherichia coli (strain K12)) (UniProt P10408); assay: Assay to Identify E. coli SecA ATPase Inhibitors; format: functional; conditions: 30 µM
Chain of Protein translocase subunit SecA (Escherichia coli (strain K12)) (P10408 whole entry): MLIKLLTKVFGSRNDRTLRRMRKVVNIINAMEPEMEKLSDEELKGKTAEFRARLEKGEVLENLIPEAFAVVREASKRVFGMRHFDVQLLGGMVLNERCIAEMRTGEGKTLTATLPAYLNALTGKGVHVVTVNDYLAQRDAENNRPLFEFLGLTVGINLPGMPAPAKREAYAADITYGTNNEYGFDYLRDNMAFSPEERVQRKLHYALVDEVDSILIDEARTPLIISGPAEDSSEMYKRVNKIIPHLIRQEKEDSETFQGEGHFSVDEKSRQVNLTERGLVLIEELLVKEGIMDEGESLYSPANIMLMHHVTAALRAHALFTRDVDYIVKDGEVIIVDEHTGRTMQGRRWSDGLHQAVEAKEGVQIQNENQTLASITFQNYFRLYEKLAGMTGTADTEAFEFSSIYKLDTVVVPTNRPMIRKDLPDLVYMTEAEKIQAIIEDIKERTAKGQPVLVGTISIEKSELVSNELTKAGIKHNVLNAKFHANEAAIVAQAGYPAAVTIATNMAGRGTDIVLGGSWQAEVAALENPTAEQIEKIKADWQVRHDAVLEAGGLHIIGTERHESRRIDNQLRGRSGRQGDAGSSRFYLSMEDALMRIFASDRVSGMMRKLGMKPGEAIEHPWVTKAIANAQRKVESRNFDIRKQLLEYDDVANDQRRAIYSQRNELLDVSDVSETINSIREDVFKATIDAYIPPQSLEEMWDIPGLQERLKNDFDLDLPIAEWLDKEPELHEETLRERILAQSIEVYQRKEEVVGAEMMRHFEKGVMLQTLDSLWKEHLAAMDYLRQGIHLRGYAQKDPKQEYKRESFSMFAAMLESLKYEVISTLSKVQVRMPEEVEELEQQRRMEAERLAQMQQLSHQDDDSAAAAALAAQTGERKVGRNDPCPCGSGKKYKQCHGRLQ

[2] = molecular target: T1, Ubiquitin-activating enzyme e1, putative (Leishmania donovani (strain BPK282A1)) (UniProt E9BSI1); assay: Leishmania donovani Ubiquitin Activating Enzyme (LdE1); format: functional; conditions: 30 µM
T1 sequence (whole entry): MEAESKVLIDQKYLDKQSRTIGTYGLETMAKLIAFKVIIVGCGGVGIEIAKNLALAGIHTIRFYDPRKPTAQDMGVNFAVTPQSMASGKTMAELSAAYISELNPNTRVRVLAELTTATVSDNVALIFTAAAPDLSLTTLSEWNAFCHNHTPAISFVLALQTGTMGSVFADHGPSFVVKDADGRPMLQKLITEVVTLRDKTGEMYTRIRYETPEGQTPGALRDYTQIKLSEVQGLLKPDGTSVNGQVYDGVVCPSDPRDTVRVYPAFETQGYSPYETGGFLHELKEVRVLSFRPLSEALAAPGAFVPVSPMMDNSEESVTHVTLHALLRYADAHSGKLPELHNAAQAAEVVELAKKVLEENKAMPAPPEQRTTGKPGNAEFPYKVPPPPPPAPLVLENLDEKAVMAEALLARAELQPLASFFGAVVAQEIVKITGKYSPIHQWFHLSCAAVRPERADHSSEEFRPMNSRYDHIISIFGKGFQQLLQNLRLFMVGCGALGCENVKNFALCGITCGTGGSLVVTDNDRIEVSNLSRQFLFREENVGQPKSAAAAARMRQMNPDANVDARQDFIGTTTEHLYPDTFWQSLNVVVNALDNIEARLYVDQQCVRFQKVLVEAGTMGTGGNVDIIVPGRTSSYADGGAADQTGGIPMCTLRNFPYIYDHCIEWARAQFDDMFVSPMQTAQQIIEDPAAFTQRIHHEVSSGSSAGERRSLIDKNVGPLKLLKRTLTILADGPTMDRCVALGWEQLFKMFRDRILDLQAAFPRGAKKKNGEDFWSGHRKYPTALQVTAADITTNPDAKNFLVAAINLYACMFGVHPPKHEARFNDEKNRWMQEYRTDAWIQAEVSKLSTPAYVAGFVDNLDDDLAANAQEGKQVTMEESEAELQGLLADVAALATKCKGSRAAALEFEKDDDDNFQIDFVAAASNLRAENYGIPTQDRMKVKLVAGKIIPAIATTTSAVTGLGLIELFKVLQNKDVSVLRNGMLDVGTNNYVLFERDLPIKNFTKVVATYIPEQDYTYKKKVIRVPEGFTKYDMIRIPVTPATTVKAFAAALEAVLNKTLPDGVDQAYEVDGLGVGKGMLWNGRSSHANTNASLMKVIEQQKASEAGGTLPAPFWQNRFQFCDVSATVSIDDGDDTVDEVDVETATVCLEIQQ

[3] = molecular target: AMP-activated protein kinase, AMPK (Homo sapiens) (UniProt P54646+O43741+P54619+Q9UGJ0+Q9Y478+Q13131+Q9UGI9); assay: AMP-dependent Kinase enzyme assay. An in vitro enzyme assay that detects ADP turnover that is directly proportional to AMPK activity. This uses naive AMPK that is activated during the assay with MK-8722; format: functional; conditions: 30 µM
[4] = molecular target: Sialic acid-binding Ig-like lectin 9 (Homo sapiens) (UniProt Q9Y336); assay: Hs-Siglec9 ALPHAscreen SOP 20170721; conditions: 10 µM
Chain of Sialic acid-binding Ig-like lectin 9 (Homo sapiens) (Q9Y336 whole entry): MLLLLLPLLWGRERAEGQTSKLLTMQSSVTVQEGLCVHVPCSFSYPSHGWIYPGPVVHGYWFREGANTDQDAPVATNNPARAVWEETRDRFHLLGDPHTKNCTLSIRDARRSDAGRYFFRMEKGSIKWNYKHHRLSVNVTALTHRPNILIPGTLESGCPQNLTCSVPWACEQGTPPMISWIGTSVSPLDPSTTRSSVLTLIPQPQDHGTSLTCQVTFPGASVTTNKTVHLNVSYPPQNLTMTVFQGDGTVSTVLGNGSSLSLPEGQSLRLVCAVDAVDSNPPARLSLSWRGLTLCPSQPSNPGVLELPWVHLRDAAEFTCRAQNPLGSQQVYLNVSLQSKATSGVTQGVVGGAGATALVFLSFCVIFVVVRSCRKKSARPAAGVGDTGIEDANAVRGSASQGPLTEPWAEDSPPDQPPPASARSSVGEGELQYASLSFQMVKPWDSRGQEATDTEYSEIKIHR

[5] = tested on: Trypanosoma cruzi; assay: Trypanosoma cruzi phosphomannomutase and mannose-1-phosphate guanylyltransferase assay; format: functional; conditions: 10 µM
[6] = molecular target: T2, Arginase-2, mitochondrial (Homo sapiens) (UniProt P78540); assay: in vitro enzyme assay to detect the production of urea directly proportional to the activity of Arginase II; format: functional; conditions: 33.3 µM; also: in the data most compounds retested in dose-response had high values
T2 sequence (whole entry): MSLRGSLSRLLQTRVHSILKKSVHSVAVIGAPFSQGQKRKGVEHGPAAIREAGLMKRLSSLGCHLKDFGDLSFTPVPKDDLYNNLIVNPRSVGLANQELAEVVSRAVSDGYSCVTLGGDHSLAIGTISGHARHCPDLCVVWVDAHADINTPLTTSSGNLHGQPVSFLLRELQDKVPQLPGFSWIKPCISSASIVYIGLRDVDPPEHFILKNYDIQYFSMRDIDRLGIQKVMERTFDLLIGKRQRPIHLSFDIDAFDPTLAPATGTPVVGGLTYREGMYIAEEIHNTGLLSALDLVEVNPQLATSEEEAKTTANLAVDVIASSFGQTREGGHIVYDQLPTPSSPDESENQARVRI

[7] = molecular target: T3, Proteasome subunit beta (Trypanosoma cruzi) (UniProt O96673); assay: Trypanosoma cruzi proteasome chymotrypsin-like activity (TcProtChymo) assay.; also: in the data most compounds retested in dose-response had high values; format: functional; conditions: 9.37 µM
T3 sequence (whole entry): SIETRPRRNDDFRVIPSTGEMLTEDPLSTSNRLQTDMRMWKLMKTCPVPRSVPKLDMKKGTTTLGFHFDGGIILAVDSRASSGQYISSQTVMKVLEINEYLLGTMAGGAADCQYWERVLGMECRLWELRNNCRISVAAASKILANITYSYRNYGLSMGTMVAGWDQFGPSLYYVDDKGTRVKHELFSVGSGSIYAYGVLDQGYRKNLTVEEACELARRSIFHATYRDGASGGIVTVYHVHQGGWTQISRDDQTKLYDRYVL

[8] = organism: Homo sapiens; assay: To identify inhibition of the IFN signalling (Jak-Stat) pathway via expression of an eGFP reporter gene under the control of an IFN-stimulated response element (ISRE) containing MxA promoter.; format: functional; conditions: 30 µM
[9] = molecular target: T4, Tyrosyl-tRNA synthetase, putative (Trypanosoma cruzi (strain CL Brener)) (UniProt Q4DSP6); assay: Trypanosoma cruzi tyrosyl tRNA synthetase (TcYRS) _High Tyrosine SOP; format: functional; conditions: 30 µM; also: in the data most compounds retested in dose-response had high values
T4 sequence (whole entry): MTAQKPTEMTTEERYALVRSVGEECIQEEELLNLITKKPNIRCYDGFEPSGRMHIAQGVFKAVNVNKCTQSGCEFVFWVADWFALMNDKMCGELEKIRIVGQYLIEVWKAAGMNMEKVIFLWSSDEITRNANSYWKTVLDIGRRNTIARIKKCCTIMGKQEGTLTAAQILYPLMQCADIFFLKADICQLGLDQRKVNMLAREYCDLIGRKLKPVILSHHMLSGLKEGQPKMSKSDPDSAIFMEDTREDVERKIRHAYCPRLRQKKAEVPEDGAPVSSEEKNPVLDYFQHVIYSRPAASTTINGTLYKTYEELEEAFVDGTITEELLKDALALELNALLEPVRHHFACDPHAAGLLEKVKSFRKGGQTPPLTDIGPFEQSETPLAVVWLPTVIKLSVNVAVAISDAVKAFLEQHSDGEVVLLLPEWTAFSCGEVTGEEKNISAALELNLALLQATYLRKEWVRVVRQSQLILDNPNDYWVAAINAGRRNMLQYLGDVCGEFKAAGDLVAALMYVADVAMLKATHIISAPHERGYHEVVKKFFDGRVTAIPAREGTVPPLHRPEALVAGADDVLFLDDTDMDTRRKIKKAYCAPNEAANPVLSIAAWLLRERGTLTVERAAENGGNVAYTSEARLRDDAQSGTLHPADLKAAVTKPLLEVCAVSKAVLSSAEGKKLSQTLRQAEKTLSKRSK

[10] = molecular target: T4, Tyrosyl-tRNA synthetase, putative (Trypanosoma cruzi (strain CL Brener)); assay: Trypanosoma cruzi tyrosyl tRNA synthetase (TcYRS) SOP; format: functional; conditions: 30 µM
[11] = molecular target: Chromo domain-containing protein 1 (Saccharomyces cerevisiae (strain ATCC 204508 / S288c) (Baker's yeast)) (UniProt P32657); assay: ScCHD-1 Enzyme Inhibition Assay; format: functional; conditions: 30 µM; also: in the data most compounds retested in dose-response had high values
Chain of Chromo domain-containing protein 1 (Saccharomyces cerevisiae (strain ATCC 204508 / S288c) (Baker's yeast)) (P32657 whole entry, the tested form may be a part): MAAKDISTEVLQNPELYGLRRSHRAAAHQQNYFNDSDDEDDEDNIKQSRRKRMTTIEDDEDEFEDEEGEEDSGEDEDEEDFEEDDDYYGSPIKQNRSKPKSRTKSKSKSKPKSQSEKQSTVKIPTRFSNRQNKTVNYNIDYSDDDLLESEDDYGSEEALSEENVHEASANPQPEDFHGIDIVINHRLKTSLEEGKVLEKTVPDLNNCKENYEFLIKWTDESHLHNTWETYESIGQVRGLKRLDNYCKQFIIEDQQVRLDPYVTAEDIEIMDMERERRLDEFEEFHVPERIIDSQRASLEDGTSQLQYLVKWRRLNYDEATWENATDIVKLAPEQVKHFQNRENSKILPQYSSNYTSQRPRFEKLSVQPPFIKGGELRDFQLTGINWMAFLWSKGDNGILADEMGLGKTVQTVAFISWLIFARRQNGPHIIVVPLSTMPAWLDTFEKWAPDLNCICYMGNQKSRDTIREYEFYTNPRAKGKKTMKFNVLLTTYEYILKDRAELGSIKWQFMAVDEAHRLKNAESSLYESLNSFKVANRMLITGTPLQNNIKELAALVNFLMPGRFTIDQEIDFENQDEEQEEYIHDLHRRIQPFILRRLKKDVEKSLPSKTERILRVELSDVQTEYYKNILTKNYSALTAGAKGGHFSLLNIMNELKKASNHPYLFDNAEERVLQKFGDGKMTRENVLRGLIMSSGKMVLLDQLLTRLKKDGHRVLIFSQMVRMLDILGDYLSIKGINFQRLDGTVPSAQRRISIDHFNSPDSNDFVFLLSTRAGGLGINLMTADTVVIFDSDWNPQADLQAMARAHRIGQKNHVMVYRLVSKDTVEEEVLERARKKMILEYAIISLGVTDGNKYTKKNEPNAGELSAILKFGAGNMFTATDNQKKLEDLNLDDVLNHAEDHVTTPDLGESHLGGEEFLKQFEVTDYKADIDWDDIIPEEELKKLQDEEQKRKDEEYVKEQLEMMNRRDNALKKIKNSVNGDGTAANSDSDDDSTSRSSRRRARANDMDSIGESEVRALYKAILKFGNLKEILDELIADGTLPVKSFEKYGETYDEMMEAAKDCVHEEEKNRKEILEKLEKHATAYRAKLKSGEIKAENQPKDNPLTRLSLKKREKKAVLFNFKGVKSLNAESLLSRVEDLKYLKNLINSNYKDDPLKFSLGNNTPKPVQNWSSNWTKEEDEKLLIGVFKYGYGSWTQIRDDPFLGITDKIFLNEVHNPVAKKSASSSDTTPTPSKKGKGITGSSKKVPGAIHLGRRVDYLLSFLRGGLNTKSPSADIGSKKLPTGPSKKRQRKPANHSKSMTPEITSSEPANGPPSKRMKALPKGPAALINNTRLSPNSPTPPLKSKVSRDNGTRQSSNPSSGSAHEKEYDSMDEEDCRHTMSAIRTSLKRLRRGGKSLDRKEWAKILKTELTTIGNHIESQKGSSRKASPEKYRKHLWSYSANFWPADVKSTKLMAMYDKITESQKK

SMILES | Percent Effect [1] | Percent Effect [2] | Percent Effect [3] | Percent Effect [4] | Percent Effect [5] | Percent Effect [6] | Percent Effect [7] | Percent Effect [8] | Percent Effect [9] | Percent Effect [10] | Percent Effect [11]
COc1ncc(NC(=O)Nc2cc(C)ccc2OC)cn1 | -9.27% | 15.6% | -6.73% | -2.77% | 9.57% | 0.645% | 15.3% | 10.7% | 3.17% | 11.5% | -7.83%
CC(=O)Nc1nc(C(=O)Nc2ccc(N3CCCCC3)nc2)cs1 | -1.91% | -3.8% | 22.9% | 0.734% | -3.18% | -1.5% | 10.6% | 11.2% | 9.38% | 10.1% | -11.6%
CSc1nccn1-c1cccc(C(=O)NCCCN2CCOCC2)c1 | -3.34% | 18.4% | 0.67% | -6.16% | 1.21% | -2.52% | 16.5% | 5.76% | 7.39% | 18.5% | -4.95%
CCC1=N[C@@]2(CC[C@@H]3CN(S(=O)(=O)CC(C)C)C[C@@H]32)C(=O)N1C | -0.279% | 10.4% | 4.02% | 2.43% | -3.25% | 7.1% | 13.2% | -9.27% | 5.29% | 16.7% | -9.12%
CCc1nnc2n1CCN(C(=O)C(C)COCc1ccccc1)C2 (stereo not drawn) | -1.9% | 10.5% | 0.611% | -4.15% | 7.94% | -1.44% | 6.68% | -1.54% | 3.45% | 16.1% | -2.72%
Cc1ccc(N2CCC3(CC2)CC(OCC(=O)N(C)C)CO3)nn1 (stereo not drawn) | -2.67% | 5.41% | 1.03% | -1.72% | -0.684% | 2.23% | 14.9% | -14.6% | 2.16% | 12.8% | 2.16%
O=C(NCc1ccccc1CN1CCC(O)CC1)Nc1ccncc1 | 5.78% | 10.8% | -5.37% | 6.21% | -5.21% | 0% | 16.2% | 28% | 6.88% | 14.6% | -3.29%
O=C(CC1CCCC1)NCCn1ccc(-c2ccncc2)n1 | -3.35% | 0% | 5.83% | 6.39% | -3.65% | 3.23% | 1.92% | 13.7% | -5.29% | 3.85% | 1.38%
